Bioassay records from PubChem.
Sampled rows, rich in hits. Any-hit rate of the full collection: about 5.7%.
rCAG binder = binds r(CAG) RNA repeats. 370,000 compounds, 1.3% hits. AID 651821. r(CAG) RNA repeat, TO-PRO-1 dye displacement fluorescence. inhibition, % at 3 µM;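 active = inhibition above the plate cutoff, the mean of all test compounds on that plate plus 3 SD, cut at about 35% in these data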;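 note: 0% = DMSO alone and 100% = 100 µM mitoxantrone as full dye displacement; higher means more dye released from RNA so lower well fluorescence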
MPTP block = blocks calcium-induced mitochondrial swelling. isolated mouse mitochondria, Ca2+ swelling absorbance, 30 min. inhibition, % at 10 µM. 360,000 compounds, 1.4% hits. AID 602449;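 active = inhibition of 50% or more, scaled per plate between neutral and stimulator controls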;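 note: 0% = DMSO wells given calcium and 100% = 1 mM EGTA wells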
GRIN3A LBD mod = modulators (binders) of human NR3A ligand-binding domain | 340,000 compounds, 2.5% hits | Tm shift relative to glycine control, % at 25 µM | NR3A LBD differential scanning fluorimetry, Tm shift; 0% = protein alone, 100% = glycine-bound protein;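 active = melting temperature shift of at least 10% of the positive control shift, at one fixed dose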
Myeloid diff 2 = compounds promoting myeloid differentiation | calls only at 10 µM | ER-HoxA9 myeloid progenitors, lysozyme-GFP differentiation, flow cytometry | AID 624256 | 360,000 compounds, 1% hits;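 active = normalized GFP-positive differentiation at or above the plate's own cutoff, the solvent-only control mean plus 3 SD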;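 note: cells exposed to compound for four days before flow analysis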
FAS-TE inh = inhibitors of human fatty acid synthase thioesterase domain; 360,000 compounds, 0.67% hits; P49327; recombinant FAS-TE, OMFH fluorogenic substrate, fluorescence endpoint; inhibition, % at 15 µM;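 active = compounds whose normalised, plate-corrected inhibition of enzyme fluorescence in the single-dose primary screen is 50% or more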;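 note: 0% = DMSO with enzyme and 100% = substrate without enzyme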
* hit, by the source's call; i = inactive; ? = inconclusive; · = not tested or not shown; + = active, no number.

SMILES	rCAG binder	MPTP block	GRIN3A LBD mod	Myeloid diff 2	FAS-TE inh
COc1cccc(C(=O)/C=C/Nc2ccc(S(=O)(=O)Nc3cccc(C(C)=O)c3)cc2)c1	20	30	13*	i	25
Cc1cc(NC(=O)CSC2=NCCS2)no1	-1	0	1	i	-4
O=C(CNC(=O)c1ccc2c(c1)OCO2)N/N=C(Br)/C=C/c1ccccc1	6	-31	-7	+	5
O=C(NNC1=C(C(=O)C(F)(F)F)CCC1)c1cccc(O)c1	3	0	-27	i	10
CCOc1ccc(CCNC(=O)c2ccc3c(=O)[nH]c4c(C(=O)NC(C)C)sc(=S)n4c3c2)cc1	14	41	-1	i	32
O=C1c2cccc3cccc(c23)C(=O)N1CCN1CCN(CC(O)COCc2ccc(Cl)cc2)CC1 (stereo not given)	1	4	-3	i	3
CCN(CC)c1ccc2cc(-c3nnc(-c4ccccc4)o3)c(=O)oc2c1	-42	-3	32*	+	-210
COc1ccc(NC(=O)CSc2ncn(-c3ccccc3)n2)cc1Cl	5	-1	28*	i	10
Cc1ccc(-c2csc(NS(=O)(=O)c3cccc(F)c3)n2)o1	71*	-2	4	i	6
CC1CCc2ccccc2N1CC(=O)Nc1cccc(S(=O)(=O)N2CCCC2)c1 (stereo not given)	6	0	-4	i	20
Cc1ccc(C(=O)NC2CCCCCCC2)cc1S(=O)(=O)N1CCOCC1	-4	-2	34*	i	5
COc1cccc(/C=C2/SC(=S)N(CC(=O)NNC(=O)c3ccccc3O)C2=O)c1	17	3	15*	i	15
O=C(CSc1nnc(-c2ccccc2F)n1C1CC1)N1CCCC1	0	0	·	i	-4
COc1ccc(CN2CC(COCc3ccccc3)Oc3ccccc3S2(=O)=O)cc1 (stereo not given)	6	2	1	i	21
C#CCN1CC(COc2ccccc2)Oc2cccc(Oc3ccc(OC)cc3)c2S1(=O)=O (stereo not given)	12	·	·	·	·
Cc1ccc(NS(=O)(=O)c2ccc(C(=O)NNC(=O)c3ccccc3O)cc2)cc1	24	0	10*	i	14
CC(C)Cn1c(CN2C(=O)c3ccccc3C2=O)nc2ccccc2c1=O	0	3	20*	i	-6
Cc1ccc(-c2cn3cccc(C)c3n2)cc1	-3	0	23*	i	-1
NC(N)=NS(=O)(=O)c1ccc(NC(=S)NC(=O)Cc2ccc(Cl)cc2)cc1	5	0	-5	i	8
CCC(=O)Nc1ccc(-c2cc(-c3ccccc3)nc(-c3ccc(NC(=O)CC)cc3)n2)cc1	8	4	16*	i	-1
Cc1cccc(Nc2nc(N)nc(-c3oc4ccccc4c3C)n2)c1	12	2	4	+	26
COCCCC1CCN(Cc2cn[nH]c2-c2cc(OC)c(OC)c(OC)c2)CC1	-10	1	-1	i	-3
CNC(=O)C(=O)NCC1OCCN1S(=O)(=O)c1ccc(C)cc1 (stereo not given)	1	-2	11*	i	-7
CCOC(=O)C(=O)N(Nc1ccc(C)cc1)c1ccc(C)cc1	-6	4	11*	i	12
O=C(COc1ccccc1)NC(NC(=S)Nc1ccccc1C(=O)O)C(Cl)(Cl)Cl (stereo not given)	39*	3	3	i	4
SMILES	rCAG binder	MPTP block	GRIN3A LBD mod	Myeloid diff 2	FAS-TE inh
CCCC(=O)OC[C@H]1CN(C2CCCC2)S(=O)(=O)c2c(Oc3ccc(F)cc3OC)cccc2O1	7	·	·	·	·
CCCCc1c(-c2ccc(OC)c(OC)c2)ncn1CCc1ccccc1OC	1	2	·	i	8
Cc1nn(C)c(C)c1CNC(=O)Nc1ccc(Cl)cc1	1	2	-2	i	-2
Cc1ccc(S(=O)(=O)NC(=O)Nc2cccc([N+](=O)[O-])c2)cc1	-2	2	1	i	-3
O=C(Nc1ccc(N2CCOCC2)c(Cl)c1)c1ccccc1Cl	-5	0	19*	i	-3
Cc1ccc(OCC(=O)Sc2ccc(C)cc2)cc1	-2	-4	15*	i	31
Fc1ccccc1N1CCN(Cc2nc(-c3ccc(Cl)cc3Cl)no2)CC1	4	34	20*	i	30
N#Cc1cnc(Nc2ccc(F)cc2)nc1N	0	2	13*	i	-5
CN(C)c1ccc(/C=N/NC(=O)c2nnn(-c3nonc3N)c2CN(C)c2ccccc2)cc1	3	1	15*	i	-12
CC(C)(C)C(=O)NCCN1CCN(C(=O)C(C)(C)C)CC1	3	0	673*	i	3
Cc1ccc(Nc2ccc(C(N)=O)cc2[N+](=O)[O-])cc1C	2	8	-1	i	2
Cc1ccn2cc(-c3ccc(NS(=O)(=O)c4ccccc4)cc3)nc2c1	10	2	9	i	-2
COc1ccc(NC(=O)c2csc(Cc3ccc(Cl)cc3)n2)cc1	-1	-2	3	i	1
CC(C)[C@H](NC(=O)C1CCC(CNC(=O)[C@@H]2CCCN2C(=O)OC(C)(C)C)CC1)C(=O)O (stereo not given in full)	-1	-1	1	i	-6
CC(C)Cn1c(=O)c(C(=O)Nc2ccncc2)c(O)c2ccccc21	3	3	0	+	2
CC(=O)Oc1cccc(NC(=O)c2cccc(C(=O)Nc3cccc(OC(C)=O)c3)c2)c1	1	3	-6	i	4
Cn1c(C(=O)NCCN2CCN(c3ccccc3F)CC2)cc2c(=O)n(C)c3ccccc3c21	2	0	0	+	1
Cn1c(-c2c(N)n(CCc3ccccc3)c3nc4ccccc4nc23)nc2ccccc21	·	2	11*	i	18
O=C(Nc1ccc(-c2cn3ccsc3n2)cc1)c1ccc(F)c(S(=O)(=O)N2CCOCC2)c1	19	6	25*	i	6
COc1ccc(-c2[nH]c(-c3ccc(Cl)cc3)nc2SCC(=O)Nc2nccs2)cc1	6	4	11*	i	11
COc1ccccc1Nc1nn2c(=O)c3ccc(C(=O)N4CCCC(C)C4)cc3nc2s1 (stereo not given)	10	3	-12	?	35
Cc1cccc(CS(=O)(=O)c2ncc(Cl)c(C(=O)Nc3c(C)cccc3C)n2)c1	0	2	1	i	36
O=C(COc1ccc2c3c(c(=O)oc2c1)CCCC3)NC(Cc1ccc(Cl)cc1)C(=O)O (stereo not given)	38*	0	-1	i	4
CN(C(=O)CSc1nc2scc(-c3ccccc3)c2c(=O)[nH]1)c1ccccc1	22	1	-5	i	10
COc1cc(/C=C2\SC(=S)N(NC(=O)c3cccc(O)c3)C2=O)ccc1O	17	16	5	i	-5
COCCSc1nnc(-c2cccnc2)n1Cc1ccccc1	1	·	·	·	·
CC(C)c1cc(N2CCN(C(=O)c3ccco3)CC2)n2c(nc3ccccc32)c1C#N	2	-2	0	i	9
CC1=NN(c2ccccc2)C(=O)/C1=C/c1cccs1	4	21	2	i	-11
